Pol iota inh: inhibitors of human DNA polymerase iota; 390,000 tested, 1% active; AID 588590; Potency, µM (doses to about 115 µM), inactives show at the top dose activity, negative = inhibition, usual class: inhibitors; Pol iota fluorescent replication assay, 10 min; Q9UNA4
Target sequence (Q9UNA4 whole entry, looked up): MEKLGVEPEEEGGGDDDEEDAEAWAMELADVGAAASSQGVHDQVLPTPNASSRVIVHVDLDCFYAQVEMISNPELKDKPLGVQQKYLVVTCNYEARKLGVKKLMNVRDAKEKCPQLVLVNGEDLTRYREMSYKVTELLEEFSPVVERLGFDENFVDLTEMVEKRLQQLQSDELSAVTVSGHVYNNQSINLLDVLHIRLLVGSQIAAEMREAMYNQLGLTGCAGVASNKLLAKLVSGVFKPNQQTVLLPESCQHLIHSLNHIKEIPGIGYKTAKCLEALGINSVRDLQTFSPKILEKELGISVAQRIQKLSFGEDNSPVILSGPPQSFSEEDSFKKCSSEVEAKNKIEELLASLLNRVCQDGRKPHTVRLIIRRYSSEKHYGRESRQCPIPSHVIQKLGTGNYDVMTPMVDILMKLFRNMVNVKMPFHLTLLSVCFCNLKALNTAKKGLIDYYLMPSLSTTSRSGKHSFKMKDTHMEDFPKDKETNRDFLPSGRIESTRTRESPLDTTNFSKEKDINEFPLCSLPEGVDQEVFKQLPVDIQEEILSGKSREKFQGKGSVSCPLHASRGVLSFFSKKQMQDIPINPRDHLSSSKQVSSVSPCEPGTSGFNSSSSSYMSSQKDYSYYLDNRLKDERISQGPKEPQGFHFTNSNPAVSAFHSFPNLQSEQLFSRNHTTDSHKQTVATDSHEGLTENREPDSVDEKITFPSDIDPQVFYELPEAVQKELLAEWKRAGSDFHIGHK
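Fluorescent replication assay read twice, at 0 min and 10 min after adding 50 nM (final) substrate. Enzyme (10 nM) and compounds were first incubated 15 min at room temperature; enzyme-free buffer wells were negative controls.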
Pol beta inh: DNA polymerase beta (human) inhibition. Pol beta primer extension/strand displacement, fluorescence kinetic. P06746. AID 485314. 340,000 tested, 1.3% active. Potency, µM (series often up to 114 µM), without a hit: top-dose activity change, negative = inhibition, usual class: inhibitors; note: % is set by controls: 0 for no effect and ±100 for the full control effect
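Curves were derived by four-parameter Hill fits of normalized qHTS data. The kinetic fluorescent primer-extension read was taken at 0 and 10 min after 50 nM substrate, following a 15 min room-temperature preincubation of 10 nM enzyme with compounds.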
FEN1 inhibitor: blocks human flap endonuclease 1. P39748. Potency, µM (doses to about 114 µM), inactives show at the highest dose activity change, negative = inhibition, actives largely listed as inhibitors. 390,000 tested, 0.35% active. AID 588795. Recombinant FEN1 flap cleavage, fluorescence, 15 min; note: % is set by controls: 0 for no effect and ±100 for the full control effect; nearly all actives have a fitted effect of over 65% in size
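Enzyme 10 nM, 15 min RT preincubation with compound; start with substrate 50 nM final; reads at 0 and 15 min; qHTS titration, four-parameter Hill fit.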
WRN inhibitor: inhibitors of human WRN helicase; 360,000 tested, 0.46% active; WRN helicase unwinding, fluorescent forked duplex, kinetic; Q14191; AID 651768; Potency, µM (series often up to 114 µM), inactives show at the top dose activity change, negative = inhibition, usual class: inhibitors; note: % is set by controls: 0 for no effect and ±100 for the full control effect; nearly all actives have a fitted effect of over 55% in size
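Screening of the MLSMR collection measured strand separation of a quenched forked DNA duplex (100 nM) by 20 nM WRN with 2 mM ATP, all final. Compounds were preincubated with enzyme 15 min at room temperature.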
POLK inh: blocks human DNA polymerase kappa activity; Q9UBT6; purified Pol kappa, fluorescent DNA synthesis assay, 10 min; Potency, µM (series often up to 107 µM), without a hit: at the top dose activity, negative = inhibition, actives largely listed as inhibitors; 400,000 tested, 0.53% active; AID 588579; note: % is set by controls: 0 for no effect and ±100 for the full control effect
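Inhibition of 10 nM Pol kappa is measured by a fluorescent read-out at 0 and 10 min following addition of 50 nM substrate (final), with a 15-min room-temperature compound preincubation.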
Pol eta inh: DNA polymerase eta (human) inhibition | AID 588591 | recombinant Pol eta, fluorescent DNA replication assay | Potency, µM (doses to about 114 µM), for inactives: top-dose activity change, negative = inhibition, actives largely listed as inhibitors | 390,000 tested, 1.2% active; note: % is set by controls: 0 for no effect and ±100 for the full control effect
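Pol eta (10 nM) was preincubated with compounds for 15 min at room temperature, after which fluorescent replication substrate (50 nM final) was added to start the reaction. Fluorescence was read kinetically at 0 and 10 min.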
* hit, by the source's call; u = inconclusive; x = not tested or not shown; [ ] = dose if it differs, or a comment. Compounds with a hit are over-represented: about 2.4% of the library has one in this group of screens. Calls come from the whole dose curve; as a rule, active = well fitted curve in the direction sought with a large enough effect; inconclusive = small, poorly fitted or top-dose-only effect, or another doubt; inactive = no such curve, though single readings can be large; an effect the other way counts as inactive or inconclusive. Potency is the fitted concentration of half-maximal effect.

SMILES	Pol iota inh	Pol beta inh	FEN1 inhibitor	WRN inhibitor	POLK inh	Pol eta inh
O=C(NN=C1CCN(Cc2ccccc2)CC1)c1cc2ccccc2cc1O	79µM*	-108%	-4%	1%[11.6 µM]	u	u
Cn1c2ccccc2c(=O)c2ccc(C#CC3(N)CCCCC3)cc21	u	35µM*	22µM*	40%	u	-10%
CCOC(=O)c1c(N)sc(=S)c2c1CCC2	u	8.9µM*	-19%	-28%	-29%	u
CC(C)(C)NC(=O)c1cc(F)c(F)cc1Cl	8%	89µM*	4%	2%	0%	-5%
COC(=O)c1ccc(COc2ncnc3sccc23)cc1	9%	1%	6%	2%	5%	-10%
COc1ccc(NC(=O)CCCN2C(=O)/C(=C\c3ccco3)SC2=S)cc1	u	-16%	-4%	-12%	-28%	u
COc1ccc(CNc2cc(-c3cccnc3)ncn2)c(OC)c1	x	x	x	x	4%[60.1 µM]	x
O=C(Nc1nnc(S(=O)(=O)N2CCc3ccccc32)s1)c1cccc(Cl)c1	14%	4%	20%	x	-18%	89µM*
CCOC(=O)CN1C(=O)S/C(=C/c2ccc(N3CCCCC3)o2)C1=O	13%	46%	2%	-1%	0%	-22%
NN1C(=O)/C(=C\c2ccco2)SC1=S	u	7.9µM*	1%	-5%[11.6 µM]	u	-24%
O=[N+]([O-])c1c(Nc2ccccc2O)cc(Cl)c2nonc12	11µM*	18µM*	-26%	u	-2%	45µM*
C=CCOc1c(OC)cc(/C=N/Nc2cccc(C(=O)O)c2)c(Br)c1Br	-16%	50µM*	-15%	-24%	u	u
Cc1ccc(-c2nn(-c3ccccc3)cc2C2CC(c3cccs3)=NN2C(=O)CCCC(=O)O)cc1 (centres undefined)	4%	-6%	50µM*	u	-2%	u
CCOc1cc(/C=N/Nc2nc3ccccc3[nH]2)cc(Br)c1OCC(=O)N(C)C	98%	u	-4%	-25%	-28%	-28%
COc1ccc2c(Cl)c(-c3nnc(SCC(N)=O)n3C)sc2c1	55%	7%	2%	-2%	-21%	-5%
CC1CCc2nc3ccc(S(=O)(=O)N4CCC(C(=O)NCc5ccccc5Cl)CC4)cc3c(C(=O)O)c2C1 (centres undefined)	50µM*	40µM*	12%	-18%	u	u
O=C(/C=C/c1ccc(F)cc1)NCc1ccco1	u	56µM*	0%	-17%	-34%	u
N#Cc1cnc(N)c(Br)c1	47%	3%	0%	7%	-1%	-8%
CCCN(CC(=O)Nc1ccccc1C)C(=O)Cc1c(C)nc2ccccc2c1C	79µM*	x	18%	5%[11.6 µM]	-32%	u
O=C(NCc1ccccc1Cl)C1CCN(C(=O)c2sccc2-n2cccc2)CC1	55%	0%	18%	-3%	6%	-19%
N#C/C(=C\c1ccc(Sc2nc3ccccc3[nH]2)o1)c1ccccc1	-1%	-1%	-11%	-11%	-6%	u
Cn1c(CN2CCN(C(=O)c3ccc(F)cc3)CC2)nc2cc([N+](=O)[O-])ccc21	78%	31%	-2%	-8%	-6%	-21%
CCC(C)[C@H]1CNCCN1CC1(c2ccccc2)CC1 (some centres undefined)	u	x	-6%	14%	-5%	-6%
O=S(=O)(Nc1cccc2ncccc12)c1cccc(C(F)(F)F)c1	63%	x	-16%	1%	-8%	-1%
Cc1ccc2c(Cl)cc(Cl)c(OCC(=O)NCc3ccco3)c2n1	x	13µM*	x	x	x	x
SMILES	Pol iota inh	Pol beta inh	FEN1 inhibitor	WRN inhibitor	POLK inh	Pol eta inh
CSCCC(NC(=O)c1ccc(Cl)cc1Cl)C(=O)N(C)Cc1nc2ccccc2c(=O)[nH]1 (centres undefined)	-8%	x	-7%	-26%	-4%	-21%
O=C(/C=C/c1ccc(Br)cc1)c1ccco1	u	-17%	-1%	u	-9%	2%
O=c1oc(-c2ccccc2)nc2sc3c(c12)CCC3	u	11µM*	4%	-16%[11.6 µM]	79µM*	u
O=C(Nc1cccc(Cl)c1)OCC#CCCl	x	x	x	x	27µM*	x
Cc1cccc(NC(=O)C2CCCN2S(=O)(=O)c2ccc3nc(-c4ccccc4)[nH]c3c2)c1 (centres undefined)	u	u	-3%	x	u	79µM*
COc1ccc(NC(=O)c2ccc3c(SCC(=O)O)c4c(nc3c2)CCCC4)cc1Cl	x	-27%	x	x	x	x
COc1cc(/C=C2\C(=O)NN(c3ccc(C)cc3)C2=O)cc([N+](=O)[O-])c1O	-11%	u	-5%	u	-26%	22µM*
Cc1ccc(NC(=O)CCc2nc(-c3ccccc3F)no2)c(C)c1	-10%	14%	22%	x	6%	1%
Cc1cccc(NC(=O)C(C)SCc2nc3sc(C)c(C)c3c(=O)[nH]2)n1 (centres undefined)	u	u	8%	u	-5%	u
O=C1C=CC2=C3c4cc(O)c(O)cc4C[C@]3(O)COC2=C1	x	x	x	x	7.1µM*	x
Nc1cc([N+](=O)[O-])ccc1Nc1ccccc1	30%	-1%	-17%	-9%	-7%	-4%
O=C1C2CC=CCC2C(=O)N1c1ncn[nH]1 (centres undefined)	6%[58.9 µM]	1%	-9%	1%	0%	-6%
O=C(c1ccco1)N1CCN(C(=O)c2cc(-c3ccncc3)nc3ccc(Br)cc23)CC1	-16%	x	-2%	-13%	-7%	u
CCn1c(SCC(=O)OCC(=O)N2c3ccccc3NC(=O)C2(C)C)nnc1-c1ccco1	6%	-5%	-4%	0%	-1%	13%
CC(=O)Nc1ccc(NC(=O)CC2Nc3cccc4cccc(c34)NC2=O)cc1 (centres undefined)	u	9%	-6%	-3%	-5%	u
CCNc1ccc(Br)cc(C(=O)/C=C/c2c(Cl)cccc2Cl)c1=O	4.5µM*	8.9µM*	u	u	u	18µM*
CCc1nnc(N/N=C/c2ccc(O)c(OC)c2)n1N	8.9µM*	18%	-18%	1%[11.6 µM]	-6%	3%

Screening data as filed in PubChem BioAssay.
